# Assay results as given in PubChem BioAssay AID493084 (National Center for Advancing Translational Sciences (NCATS), 2011).
# The whole screen tested about 360,000 compounds, of which about 650 (0.18%) were called active. The sample as a whole holds a higher share of actives than the screen did. Values without a mark were called inactive. Rule as the data show it: active = activation above about 30%; inactive = the rest.
# Biological target: Thyrotropin-releasing hormone receptor (Homo sapiens) (UniProt P34981)
# Experiment: qHTS for Small Molecule Agonists and Allosteric Enhancers of Human TRH Receptor: Primary Screen for Agonists. Also: 0% is about no effect.
# Settings: TRHR cells, calcium flux fluo-8, FDSS agonist mode; at 2 µM; active compounds read high
# Source text: NIH Chemical Genomics Center [NCGC] NIH Molecular Libraries Probe Centers Network [MLPCN] MLPCN Grant: MH089816-01 Assay Submitter (PI): Marvin Gershengorn This project aims to identify small drug-like molecules that activate (agonists) the thyrotropin releasing hormone (TRH) receptor (TRHR) or enhance its TRH-stimulated activity (allosteric enhancers). TRHR, a drug-accessible cell surface receptor expressed in specific brain regions, and its ligand TRH have been implicated in several central nervous system disorders, including depression and anxiety. Small molecule TRHR agonists or allosteric enhancers that are metabolically stable and able to cross the blood-brain barrier might serve as probes to elucidate the roles of brain TRH receptors in animal models, and might be valuable as lead compounds for the development of drugs to treat patients with central nervous system disorders. Upon TRHR-Gq activation in TRHR cells, intracellular calcium is released from stores in the endoplasmic reticulum. […] This primary screen measures compound-induced activation of calcium release.
# For the HTS assay freshly prepared cells are plated at a density of 2000/well in 3 ul of complete DMEM medium containing 10% serum in 1536-well plates and cultured over night at 37 C in a humidified incubator with 5% CO2. The next day, 2 ul of a no wash calcium dye (ABD Bioquest) was added to the cells and plates were incubated at room temperature for 1 hour. For the assay, assay plates were loaded into the FDSS kinetic plate reader. A 10 cycle (1 second/cycle) baseline measurement is taken and then the FDSS online 1536 pintool delivers 23 nl of compound library (as well as TRH controls) to the plate. The plate is measured for kinetically at 1 cycle/sec for 180 seconds and is considered to be the agonist portion of the assay (eg, compounds which activate a positive calcium response during this portion are flagged as potential agonists). Following the 180 second read, 1 ul of either an EC20 (positive modulation assay) is delivered by an onboard pipette head. Measurements are taken kinetically for an additional 180 seconds. TRHR FDSS Screening Protocol 1. Reagent, 3 uL 2000 cells/well 1536 TC treated Black plate in media containing 10% FCS 2. Time, 18 hours, 33.5C 5% CO2 (cells grown at 37C) 3. Reagent, 2 uL ABD fluo-8 Ca dye 4. Time, 30 min-1.5hrs hours, Room temp (6 plates/batch) 5. Detector, EX 480/EM 530C, FDSS 10 cycles baseline (1sec/cycle) 6. Compound, 23 nL of stock solution from library 7. Detector, EX 480/EM 530C, FDSS […] (1sec/cycle) Agonist mode 8. Compound, 1 ul EC20 of TRH made up in HEPES HBSS, 10 nM final 9. Detector, EX 480/EM 530C, FDSS 100 cycles (1sec/cycle) Potentiator mode
# Chain of Thyrotropin-releasing hormone receptor (Homo sapiens) (P34981 whole entry, looked up): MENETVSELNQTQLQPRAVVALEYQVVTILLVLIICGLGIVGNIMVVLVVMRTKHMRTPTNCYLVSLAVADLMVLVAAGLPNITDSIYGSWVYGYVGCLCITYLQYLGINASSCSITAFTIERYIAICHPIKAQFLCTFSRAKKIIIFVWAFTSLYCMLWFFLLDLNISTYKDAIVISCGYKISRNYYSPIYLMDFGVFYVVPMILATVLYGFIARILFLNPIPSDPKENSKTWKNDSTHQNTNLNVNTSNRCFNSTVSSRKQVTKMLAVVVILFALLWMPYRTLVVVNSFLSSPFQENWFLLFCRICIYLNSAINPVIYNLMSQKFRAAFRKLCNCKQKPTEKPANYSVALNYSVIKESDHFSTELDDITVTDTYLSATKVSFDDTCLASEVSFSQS
row,Compound,activation
1,Cc1ccccc1CNC(=O)C1CCCN(S(=O)(=O)N(C)c2ccc(F)cc2)C1 (configuration not stated),-0.334%
2,CC1=CC2=NC(=O)/C(=C/c3coc4ccccc4c3=O)C(=N)N2O1,111% (active)
3,Cc1ccc2cccc(NC(=O)C(C)Oc3ccc(C)c(C)c3)c2n1 (configuration not stated),0.214%
4,COc1cc(/C=C(\C#N)c2nc3c(s2)CC(C)CC3)ccc1O (configuration not stated),38.3% (active)
5,Cc1cc2c(s1)c1cnn(Cc3cc(F)c(Cl)cc3Cl)c(=O)c1n2C,0.185%
6,COc1ccccc1OCC(=O)Nc1nnc2n1CCS2,0.414%
7,O=C(CC(NCc1cccnc1)C(=O)O)Nc1ccc(O)cc1 (configuration not stated),0.363%
8,COc1ccc(-c2nc(Cn3c(=O)cc(C)c4c(C)nn(-c5ccccc5)c43)c(C)o2)cc1OC,-0.897%
9,CNC(=O)c1ccc(-c2nc(CN3CCc4ccccc43)c(C)o2)cc1,-1.17%
10,COc1cccc(C(=O)NC2CCN(C#N)CC2)c1,0.979%
11,CC1=C(c2ccc(F)cc2)S(=O)(=O)N=C1N1CCC(C(=O)NCCc2ccccc2C)CC1,0.06%
12,O=C(NCCCO)C(=O)Nc1c2c(nn1-c1ccc(F)cc1)CSC2,-1.01%
13,CCOc1cccc(CC(=O)N2CCc3c([nH]c4ccccc34)C2c2ccc(OC)cc2)c1OCC (configuration not stated),0.0175%
14,COc1cccc(-c2ccc3c(c2)S(=O)(=O)c2cccc(C(=O)O)c2C3=O)c1OC,0.018%
15,Cc1c(Cl)cccc1NC(=O)N1CCN(C(=O)c2nsc3ccccc23)CC1,-1.09%
16,N#C/C(=C\c1ccccc1F)c1nc2ccccc2c(=O)[nH]1,3.32%
17,CCCCOc1ccc(CNC(=O)c2ccc3c(c2)N(C)C(=O)C2CCCCN32)cc1 (configuration not stated),-0.251%
18,CCOc1cc(-c2nnc(SCC(=O)NC3CCCC3)nc2-c2ccc(OC)c(OCC)c2)ccc1OC,0.306%
19,CCOc1ccc(CNC(=O)Cn2cc3c(n2)-c2c(oc(C(=O)N4CCCC4)c2C)CC3)cc1,-0.1%
20,CC1CCCN(c2cc3c(cc2F)c(=O)c(S(=O)(=O)c2cccc(Cl)c2)cn3Cc2ccccc2)C1 (configuration not stated),0.542%
21,CC1(C(=O)NCCc2c[nH]c3ccccc23)C=CC2(CCCCC2)N1C(=O)c1ccccc1 (configuration not stated),0.212%
22,CCCC12CN3CC(CCC)(CN(C1)C3c1c[nH]c3ccc(OC)cc13)C2=O (configuration not stated),2.39%
23,Cc1ccc(-n2nc(C)c3c(C)cc(=O)n(CC(=O)Nc4ccc(C(C)C)cc4)c32)cc1,-0.803%

row,Compound,activation
1,COc1cccc(C(=O)Nc2ccc(-c3cc(C(F)(F)F)nn3-c3ccccc3)cc2)c1,1.81%
2,COC(=O)c1ccccc1NC(=O)c1cc(-c2ccccc2O)no1,-0.321%
3,Cc1cccc(N2CCN(c3c(CN4CCCC4)c(=O)oc4ccccc34)CC2)c1C,0.139%
4,O=S(=O)(c1ccc(Br)cc1)c1nnn2c1nc(NC1CCCCCC1)c1sccc12,-0.704%
5,Cc1cccc(NC(=O)N2CCC(CN3CCc4ccccc4C3)CC2)c1C,-0.238%
6,Cc1ccc(S(=O)(=O)N2CCCc3cc(NS(=O)(=O)c4cc(C)ccc4C)ccc32)cc1,-0.123%
7,COC(=O)C1=C(C)NC2=C(C(=O)c3ccccc32)C1c1ccc(-c2ccc(C(=O)O)cc2)o1 (configuration not stated),46.3% (active)
8,Cc1ccccc1C(=O)Nc1sc2c(c1C(=O)N1CCC(C)CC1)CCCC2,-0.34%
9,CCN(CC)c1ccc2cc(C(N)=O)/c(=N\NC(=O)c3ccncc3)oc2c1,81.7% (active)
10,N#C/C(=C/c1ccc(N2CCCCC2)o1)C(=O)NCCc1c[nH]c2ccccc12,43.2% (active)
11,O=C(CCSCc1cccc(F)c1)NCc1ccccc1,-0.592%
12,COc1ccc(CNC(=O)Cn2nnc(-c3ccccc3F)n2)cc1,-0.359%
13,Cc1ccc(C2c3[nH]c4ccccc4c3CCN2C(=O)c2cccc(C)c2)cc1 (configuration not stated),0.132%
14,CCOc1ccccc1NC(=O)Cn1c(=O)n(Cc2ccco2)c(=O)c2sc3ccccc3c21,-0.0246%
15,CCc1ccc(N(CC)C(=O)CCn2cnc3onc(-c4ccc(F)cc4)c3c2=O)cc1,0.0408%
16,COc1ccc(OCCCn2cccc2/C=C2/C(=N)N3OC(C)=CC3=NC2=O)cc1,-0.544%
17,COc1ccc(CNC(=O)c2cc3c(-c4ccccc4F)nn(C)c3s2)c(OC)c1,-0.894%
18,CCOC(=O)c1c(C)oc2ccc(N(C(=O)c3ccncc3)S(=O)(=O)c3ccc(CC)cc3)cc12,0.327%
19,O=C(NCCCCc1ccccc1)C1CC(c2ccc([N+](=O)[O-])cc2)=NO1 (configuration not stated),-1.16%
20,CCOC(=O)c1cc(-c2ccc(OC)c(S(=O)(=O)Nc3ccc(OC)cc3OC)c2)on1,1.19%
21,O=C(CNC(=O)c1ccc(Cl)cc1Cl)OC(C(=O)Nc1cc(C(F)(F)F)ccc1Cl)c1ccccc1 (configuration not stated),-0.435%
22,CCCN(CCC)C(=O)C1CCCN(c2ncnc3c2nc2n3CCCCC2)C1 (configuration not stated),-0.956%
23,NC(=O)c1ccc(NC(=O)COC(=O)c2c3c(nc4ccccc24)/C(=C\c2ccc4c(c2)OCO4)CCC3)cc1,50.8% (active)

row,Compound,activation
1,CC(NC(=O)CCc1cn(Cc2ccccc2Cl)c2ccccc12)c1ccccc1 (configuration not stated),0.58%
2,COc1cccc(-c2nnc3n(CCc4ccccc4)c(=O)c4ccccc4n23)c1O,0.407%
3,Cc1noc(/C=C/N(C)C)c1S(=O)(=O)N1CCCC(C(=O)Nc2cccc(F)c2)C1 (configuration not stated),-0.115%
4,O=C(/C=C(O)/C=C/c1ccc(O)cc1)/C=C/c1ccc(O)cc1,150% (active)
5,COc1ccc(C2C(=O)N(C3CCCCC3)CC(=O)N2Cc2ccccc2Cl)cc1OC (configuration not stated),-1.14%
6,CC(=O)Nc1ccc(NC(=O)[C@@H](NC(=O)c2cccc(C)c2)C(C)C)cc1,0.205%
7,COc1ccc(Cn2c(=O)c3oc4ccccc4c3n(CC(=O)Nc3ccc(F)cc3F)c2=O)cc1,1.15%
8,CCC(=O)N1c2ccccc2CC1C(=O)N1CCN(c2cccc(OC)c2)CC1 (configuration not stated),-0.304%
9,CCN(CC)CCNC(=O)Cn1ncc2c3ccccc3n(Cc3ccccc3C)c2c1=O,1.76%
10,Cc1cc(S(=O)(=O)c2cc3ccc(O)c(C)c3oc2=O)ccc1F,44.2% (active)
11,Cc1ccc(S(=O)(=O)N2CCc3cc(C(=O)Nc4ccc(Cl)cc4C)ccc32)cc1,0.483%
12,Cc1cccc(-n2ncc(C(=O)N3CCN(c4ccc(Cl)cc4)CC3)c2C2CCN(C(=O)OC(C)(C)C)CC2)c1,3.67%
13,COc1ccc(CCNC(=O)Cn2c(=O)cc(C(F)(F)F)c3c(C)nn(C)c32)c(OC)c1,-0.214%
14,NC(=O)c1ccc(NC(=O)COC(=O)C(Cc2ccccc2)NC(=O)c2ccccc2)cc1 (configuration not stated),-0.12%
15,CCOC(=O)c1[nH]c2ccc(C)cc2c1N=C(C)N(C)C,32.1% (active)
16,CN(Cc1ccccc1)C(=O)c1cn(C)c2ccc(S(=O)(=O)N3CCCCC3)cc2c1=O,0.115%
17,CCOc1cc(/C=C(\C#N)c2nc(-c3cccs3)c(NC(C)=O)s2)ccc1O,37.3% (active)
18,O=C(CCS(=O)(=O)c1cc(Br)cc2c1N(C(=O)C1CC1)CC2)Nc1ccc(C(F)(F)F)cc1,-0.155%
19,Cc1cc2c(s1)c1cnn(Cc3c(F)cccc3Cl)c(=O)c1n2C,-0.043%
20,Cc1ccc2nc(-c3ccc(C)c(NC(=O)Cc4ccccc4)c3)oc2c1,-0.54%
21,O=C(NCCc1ccccc1)C(=O)NCC(c1ccco1)S(=O)(=O)c1ccccc1 (configuration not stated),-0.0493%
22,Oc1c(C(c2ccc(F)cc2)N2CCN(Cc3ccccc3)CC2)sc2nc(-c3ccco3)nn12 (configuration not stated),-0.524%
23,Cc1ccccc1Cn1nc(C)c(NC(=O)c2cc(-c3ccc(F)cc3)on2)c1C,-0.526%

row,Compound,activation
1,COc1ccc(CNC(=O)CCc2c(C)nn(-c3ccc(N4CCCC4)nn3)c2C)cc1,0.0444%
2,CN(c1ccccc1)c1ccc(/C=c2\s/c(=C(/C#N)C(=O)C(C)(C)C)n(Cc3ccco3)c2=O)cc1,40.8% (active)
3,COc1ccccc1-n1c(-c2ccc(C)cc2)cn2c3c(=O)n(C)c(=O)n(C)c3nc12,0.636%
4,CCOc1cc(/C=C(\C#N)C(=O)Nc2ccccc2C)ccc1OCc1cc(=O)n2nc(CC)sc2n1,-1.33%
5,O=C(O)c1ccc(CSc2nc3cccnc3n2Cc2cccc(F)c2)cc1,-0.0878%
6,Cc1ccc(CNC(=O)c2ccccc2CCc2ccccc2)cc1,0.513%
7,CCOC(=O)c1c(S(=O)(=O)N2CCCC(C(=O)NCc3ccc(F)cc3)C2)c(C)n(CC)c1C (configuration not stated),-0.483%
8,CCOC(=O)CNC(=O)c1cc2c(=O)n3cccc(C)c3nc2s1,-0.701%
9,COc1ccccc1CNC(=O)NCc1noc2ccc(C)cc12,-0.0554%
10,CCOC(=O)C1CCN(C(c2ccc(F)cc2)c2sc3nc(-c4ccco4)nn3c2O)CC1 (configuration not stated),0.0847%
11,O=C(Nc1ccc(O)c(-c2nc3ccccc3o2)c1)c1ccc(-c2cccc(Cl)c2)o1,0.235%
12,CN(C)c1ccc(C(=O)NCC(=O)OC(C(=O)Nc2cc(C(F)(F)F)ccc2Cl)c2ccccc2)cc1 (configuration not stated),0.138%
13,Cc1cccc2c(=O)cc(CSc3ccccc3NC(=O)C(C)C)[nH]c12,0.235%
14,Cc1cc(C)cc(NC(=O)CSc2nc3nccnc3c(=O)n2CCc2c[nH]c3ccccc23)c1,0.728%
15,CCCCN1C(=O)c2[nH]nc(-c3ccccc3O)c2C1c1cccc(OCc2ccccc2)c1 (configuration not stated),0.132%
16,Cc1ccccc1C(=O)NCc1nc(-c2ccc(Cl)cc2)no1,-0.152%
17,O=C(NCc1ccc(Cl)cc1)c1ccc2c(c1)nnn2C1CCCC1,-0.129%
18,N#CN1CCC(NC(=O)c2ccc(F)cc2)CC1,1.13%
19,COc1cccc(C(=O)c2sc3nc(-c4ccccc4)cc(C(F)(F)F)c3c2N)c1,106% (active)
20,O=[S+]([O-])(c1ccc(OC(F)(F)F)cc1)N1CCN([S+](=O)([O-])c2ccc3c(c2)OCCO3)CC1,-0.283%
21,Cc1cccc(C(C)C)c1NC(=O)C(NS(=O)(=O)c1cccc2nsnc12)c1ccccc1 (configuration not stated),-0.333%
22,COCCn1c(CCC(=O)Nc2cc(C)ccc2C)nc2cccnc21,-1.95%
23,COc1cc(C(=S)NCc2ccccc2)cc(Br)c1O,-0.891%
